Laboratory results taken from PubChem BioAssay (NCI).
The panel holds about 83,000 compounds, 20% with a hit somewhere; the sample as a whole holds those more often.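 Compound tested at a single concentration for 48 hours in 96-well plates; a percent growth value below 10 was scored as active.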 The source made the active and inactive calls.

System: HL-60(TB) leukemia
Test: NCI-60 one-dose screen, 48 h (100 = growth as untreated, 0 = no growth, -100 = all killed)
Conditions: 10 µM unless noted

SMILES | growth
CC[C@@H]1C(=O)N(C)c2cnc(Nc3ccc(C(=O)NC4CCC(N5CCN(CC6CC6)CC5)CC4)cc3OC)nc2N1C(C)C (stereo not given in full) | -48.5% (active)
C=CC(=O)Nc1cccc(Oc2nc(Nc3ccc(N4CCN(C)CC4)cc3)nc3ccsc23)c1 | -62% (active)
c1ccc2c(c1)Nc1ccncc1S2 | 132% (inactive)
CCN(C)c1ccccc1 | 100% (inactive)
O=C(Nc1cccc(-n2cc(-c3ccncc3)c(-c3ccc(O)c(Cl)c3)n2)c1)c1ccc(Cl)c(Cl)c1 | 33.9% (inactive)
COc1cc2cc(NCc3ccncc3)nc(C)c2cc1OC | 103% (inactive)
CCCCN(CCCC)CCC(O)c1cc2ccc(C(F)(F)F)cc2c2cc(C(F)(F)F)ccc12 (stereo not given) | 49.8% (inactive)
O=C(O)c1cn(C2CC2)c2cc(N3CCN(S(=O)(=O)c4ccc(Cl)c(Cl)c4)CC3)c(F)cc2c1=O | -38.3% (active)
Oc1cccc(-c2nc(N3CCOCC3)c3c4c(sc3n2)CCCC4)c1 | 74.7% (inactive)
Cc1ccc(N)cc1CN1C(=O)c2ccccc2C1=O | 107% (inactive)
O=c1oc2ccc(Cl)cc2cc1-c1cs/c(=N/N=C\c2ccc(Cl)cc2)n1/N=C/c1ccc(Cl)cc1 | 95.1% (inactive)
CCCCOC(=O)C1OC(Oc2ccc3c(C)cc(=O)oc3c2)[C@@H](OC(C)=O)C(OC(C)=O)C1OC(C)=O (stereo not given in full) | 102% (inactive)
COc1ccc(Br)c2ccccc12 | 88.4% (inactive)
Cc1cccc(Cc2cnc(NC(=O)CCc3ccc(C)o3)s2)c1 | -41.5% (active)
O=C(CNCCO)Nc1ccc2ncnc(Nc3ccc(OCc4cccc(F)c4)c(Cl)c3)c2c1 | 86.9% (inactive)
